Measured values: PubChem BioAssay (EPA / NIEHS)
“And” between values parts separate entries of the source, which are not always exact repeats. Equal entries are not always repeated. Where a structure was tested more than once in an assay, its records may differ in their call. The source made the active and inactive calls. Rule for the calls: active = hit-call score of the fitted dose curve at least 0.9, where 1 is the maximum; inactive = score below 0.9.

Legend:
[1] = read-out: Human Leukocyte Antigen - DR isotype (HLADR), HLA-DRA (gene 3122); assay: BSK_BE3C_HLADR: BioMAP Diversity Plus: BE3C Assay for Human Leukocyte Antigen - DR isotype (HLADR) Biomarker Activity (AID 2283032); settings: primary human bronchial epithelial cells; actives raise or lower the signal
In short: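 Primary human bronchial epithelial cells (BE3C); 24 h chemical exposure; HLA-DR by ELISA; bidirectional curve fit vs DMSO baseline.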

[2] = read-out: Vascular cell adhesion molecule 1 (VCAM1), VCAM1 (gene 7412); assay: BSK_4H_VCAM1: BioMAP Diversity Plus: 4H Assay for Vascular cell adhesion molecule 1 (VCAM1) Biomarker Activity (AID 2283033); settings: primary human endothelial cells (HUVEC); actives raise or lower the signal
In short: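 HUVEC, 24 h post-dose; VCAM-1 by ELISA. Bidirectional curve fit vs DMSO baseline. Parallel SRB total-protein stain (0.1% SRB after 10% TCA fixation, 560 nm) for cytotoxicity.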

[3] = read-out: Interferon-gamma inducible Protein 10 (IP10), CXCL10 (gene 3627); assay: BSK_BE3C_IP10: BioMAP Diversity Plus: BE3C Assay for Interferon-gamma inducible Protein 10 (IP10) Biomarker Activity (AID 2283034); settings: primary human bronchial epithelial cells; actives raise or lower the signal
In short: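 ELISA readout of IP-10 in BE3C system: primary human bronchial epithelial cells, 24 h post-dosing; bidirectional curve fit vs DMSO baseline.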

[4] = read-out: Monokine induced gamma interferon (MIG), CXCL9 (gene 4283); assay: BSK_BE3C_MIG: BioMAP Diversity Plus: BE3C Assay for Monokine induced gamma interferon (MIG) Biomarker Activity (AID 2283035); settings: primary human bronchial epithelial cells; actives raise or lower the signal
In short: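 Dose cells (human primary bronchial epithelial), incubate 24 h, quantify MIG by ELISA, then fit concentration–response in both directions relative to DMSO control.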

[5] = read-out: Transforming growth factor beta 1 (TGFb1), TGFB1 (gene 7040); assay: BSK_BE3C_TGFb1: BioMAP Diversity Plus: BE3C Assay for Transforming growth factor beta 1 (TGFb1) Biomarker Activity (AID 2283036); settings: primary human bronchial epithelial cells; actives raise or lower the signal
In short: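 Read-out: ELISA for TGF-b1 in primary human bronchial epithelial cultures, 24 h post-dose. Bidirectional curve fitting vs DMSO control; gain or loss of signal both scored.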

[6] = read-out: Plasminogen activator inhibitor-1 (PAI1), SERPINE1 (gene 5054); assay: BSK_BE3C_PAI1: BioMAP Diversity Plus: BE3C Assay for Plasminogen activator inhibitor-1 (PAI1) Biomarker Activity (AID 2283037); settings: primary human bronchial epithelial cells; actives raise or lower the signal
In short: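 ELISA read-out of PAI-1 from human bronchial epithelial primary cells, 24 h post-dosing; bidirectional curve fit vs DMSO baseline, gain or loss of signal scored.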

[7] = read-out: urokinase plasminogen activator (uPA), PLAU (gene 5328); assay: BSK_BE3C_uPA: BioMAP Diversity Plus: BE3C Assay for urokinase plasminogen activator (uPA) Biomarker Activity (AID 2283038); settings: primary human bronchial epithelial cells; actives raise or lower the signal
In short: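 Primary human bronchial epithelial cells, uPA measured by ELISA 24 h after dosing. Bidirectional change relative to DMSO; cytotoxicity checked in parallel cultures by sulforhodamine B total-protein staining.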

[8] = read-out: Urokinase-type plasminogen activator receptor (uPAR), PLAUR (gene 5329); assay: BSK_BE3C_uPAR: BioMAP Diversity Plus: BE3C Assay for Urokinase-type plasminogen activator receptor (uPAR) Biomarker Activity (AID 2283039); settings: primary human bronchial epithelial cells; actives raise or lower the signal
In short: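 ELISA readout of uPAR on human lung primary bronchial epithelial cells, 24 h post-dosing. Bidirectional curve fit relative to DMSO vehicle baseline; gain or loss of signal both scored.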

[9] = read-out: Interleukin-6 (IL6), IL6 (gene 3569); assay: BSK_CASM3C_IL6: BioMAP Diversity Plus: CASM3C Assay for Interleukin-6 (IL6) Biomarker Activity for (AID 2283040); settings: primary human coronary artery smooth muscle cells; actives raise or lower the signal
[10] = read-out: Tissue plasminogen activator (tPA), PLAT (gene 5327); assay: BSK_BE3C_tPA: BioMAP Diversity Plus: BE3C Assay for Tissue plasminogen activator (tPA) Biomarker Activity (AID 2283041); settings: primary human bronchial epithelial cells; actives raise or lower the signal;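 note: tPA level quantified by ELISA one day after compound addition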
In short: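 ELISA read-out of tPA on human primary bronchial epithelial cells, 24 h post-dosing; bidirectional fit vs DMSO negative control/baseline.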

Measured: AC50

COC(=O)C=C(C)OP(=O)(OC)OC
inactive: [1] | [2] | [3] | [4] | [5] | [6] | [7] | [8] | [9]

O=C(O)c1nc(Cl)ccc1Cl
inactive: [1] | [2] | [3] | [4] | [5] | [6] | [7] | [8] | [9] | [10]
active: [1] 28.8 µM

COP(N)(=O)SC (stereo not given)
inactive: [2] | [3] | [4] | [5] | [6] | [7] | [8] | [9]
active: [1] 5.27 µM

CC(Oc1ccc(Cl)cc1Cl)C(=O)O (stereo not given)
inactive: [1] | [2] | [3] | [4] | [5] | [6] | [7] | [8] | [9]

Cc1ccc(-c2c(Cl)nc(C#N)n2S(=O)(=O)N(C)C)cc1
inactive: [4] | [5] | [7] | [8] | [9]
active: [1] 5.94 µM | [2] 16.6 µM | [3] 6.57 µM | [6] 3.97 µM

CS/C(C)=N/OC(=O)N(C)SN(C)C(=O)O/N=C(\C)SC
active: [1] 30.1 µM | [2] 31.1 µM | [3] 25.9 µM | [9] 35 µM
inactive: [4] | [5] | [6] | [7] | [8]

CCCCOC(=O)c1ccccc1C(=O)OCCCC
inactive: [1] | [2] | [3] | [4] | [5] | [6] | [7] | [8] | [9]

CCCCNC(=O)OCC#CI
active: [1] 28.8 µM and 31.2 µM | [2] 25.1 µM and 21.8 µM | [3] 34 µM and 31.1 µM | [4] 37 µM and 31.3 µM | [5] 31.2 µM and 32.1 µM | [6] 30.1 µM | [7] 32 µM and 30.6 µM | [8] 30 µM and 30.4 µM | [9] 32.3 µM and 36.3 µM

O=C(O)COc1nc(Cl)c(Cl)cc1Cl
active: [5] 245 nM
inactive: [1] | [2] | [3] | [4] | [6] | [7] | [8] | [9]

COC(=O)C(C)Oc1ccc(Oc2ccc(Cl)cc2Cl)cc1 (stereo not given)
active: [1] 9.71 µM and 20 µM | [6] 32.5 µM | [9] 32.6 µM
inactive: [1] | [2] | [3] | [4] | [5] | [6] | [7] | [8] | [9]

CCCCNC(=O)n1c(NC(=O)OC)nc2ccccc21
inactive: [1] | [2] | [3] | [4] | [5] | [6] | [7] | [8] | [9]

Cc1cc(Cl)ccc1OCC(=O)O
inactive: [1] | [2] | [3] | [4] | [5] | [6] | [7] | [8] | [9]

COC(=O)c1ccccc1C(=O)OC
inactive: [1] | [2] | [3] | [4] | [5] | [6] | [7] | [8] | [9]

COc1nc(C)nc(NC(=O)NS(=O)(=O)c2ccccc2Cl)n1
active: [5] 290 nM
inactive: [1] | [2] | [3] | [4] | [5] | [6] | [7] | [8] | [9] | [10]

CC(C)Oc1cc(-n2nc(C(C)(C)C)oc2=O)c(Cl)cc1Cl
active: [1] 27.4 µM | [2] 28.2 µM | [3] 33.9 µM | [6] 20 µM | [7] 27.6 µM
inactive: [4] | [5] | [8] | [9]

CCCCC(CC)COC(=O)c1ccccc1C(=O)OCC(CC)CCCC (stereo not given)
active: [9] 7.31 µM
inactive: [1] | [2] | [3] | [4] | [5] | [6] | [7] | [8]

C=CCC1=C(C)C(OC(=O)C2C(C=C(C)C)C2(C)C)CC1=O (stereo not given)
active: [1] 15.7 µM and 32.3 µM and 30.9 µM | [2] 31.6 µM [middle of 4 runs] | [3] 35 µM and 39 µM | [8] 0.223 µM
inactive: [1] | [3] | [4] | [5] | [6] | [7] | [8] | [9]

CCc1nn(C)c(C(=O)NCc2ccc(C(C)(C)C)cc2)c1Cl
inactive: [5] | [9]
active: [1] 18.3 µM | [2] 6.81 µM | [3] 25.7 µM | [4] 29.4 µM | [6] 31.9 µM | [7] 30.6 µM | [8] 27.3 µM

COc1ccc(C(c2ccc(OC)cc2)C(Cl)(Cl)Cl)cc1
active: [1] 17.4 µM | [2] 25.1 µM | [3] 32.8 µM | [6] 14.3 µM | [9] 14 µM
inactive: [4] | [5] | [7] | [8]

N#CC(CCc1ccc(Cl)cc1)(Cn1cncn1)c1ccccc1 (stereo not given)
active: [1] 31.2 µM | [3] 33.7 µM
inactive: [2] | [4] | [5] | [6] | [7] | [8] | [9]

CNC(=O)ON=CC(C)(C)SC
inactive: [1] | [2] | [3] | [4] | [5] | [6] | [7] | [8] | [9]

CCNc1nc(Cl)nc(NC(C)C)n1
inactive: [1] | [2] | [3] | [4] | [5] | [6] | [7] | [8] | [9]

O=C(Nc1ccccc1)Nc1ccnc(Cl)c1
inactive: [2] | [3] | [4] | [5] | [6] | [7] | [9]
active: [1] 34.7 µM | [8] 0.807 µM

COc1cnc(OC)n2nc(NS(=O)(=O)c3c(OCC(F)F)cccc3C(F)(F)F)nc12
active: [6] 0.0487 µM
inactive: [1] | [2] | [3] | [4] | [5] | [6] | [7] | [8] | [9]

COC(=O)N(OC)c1ccccc1COc1ccn(-c2ccc(Cl)cc2)n1
inactive: [2] | [4] | [5] | [7] | [8] | [9]
active: [1] 3.97 µM | [3] 8.98 µM | [6] 5.65 µM

Cc1c(F)c(F)c(COC(=O)C2C(/C=C(\Cl)C(F)(F)F)C2(C)C)c(F)c1F (stereo not given)
inactive: [1] | [2] | [3] | [4] | [5] | [6] | [7] | [8] | [9]

COP(=S)(OC)Oc1nc(Cl)c(Cl)cc1Cl
inactive: [1] | [3] | [4] | [5] | [6] | [7] | [8] | [9] | [10]

CO/C=C(/C(=O)OC)c1ccccc1Oc1cc(Oc2ccccc2C#N)ncn1
active: [1] 16.5 µM [middle of 4 runs] | [3] 21.1 µM and 26.1 µM | [6] 21.1 µM | [9] 15.8 µM and 21.1 µM
inactive: [4] | [5] | [6] | [7] | [8] | [9]

COc1nc(NC(C)C)nc(NC(C)C)n1
inactive: [1] | [2] | [3] | [4] | [5] | [6] | [7] | [9]
active: [8] 2.36 µM

CCON=C(CC)C1=C(O)CC(c2c(C)cc(C)cc2C)CC1=O (stereo not given)
inactive: [1] | [2] | [3] | [4] | [5] | [6] | [7] | [8] | [9] | [10]

CNC(=S)S
active: [2] 22.4 µM | [8] 11.7 µM
inactive: [1] | [3] | [4] | [5] | [6] | [7] | [9]

Oc1ccccc1-c1ccccc1
inactive: [1] | [2] | [3] | [4] | [5] | [6] | [7] | [8] | [9] | [10]

CC1=C(C(=O)Nc2ccccc2)SCCO1
inactive: [1] | [2] | [3] | [4] | [5] | [6] | [8] | [9] | [10]
active: [7] 3.97 µM

CCOc1cc(Oc2ccc(C(F)(F)F)cc2Cl)ccc1[N+](=O)[O-]
active: [1] 9.39 µM
inactive: [2] | [3] | [4] | [5] | [6] | [7] | [8] | [9] | [10]

CCOC(=O)C(Cl)Cc1cc(-n2nc(C)n(C(F)F)c2=O)c(F)cc1Cl (stereo not given)
inactive: [1] | [2] | [3] | [4] | [5] | [6] | [7] | [8] | [9]

CC(C)C1(C)N=C(c2nc3ccccc3cc2C(=O)O)NC1=O (stereo not given)
inactive: [1] | [2] | [3] | [4] | [5] | [6] | [7] | [8] | [9] | [10]

Fc1ccc(Oc2ccnc3cc(Cl)cc(Cl)c23)cc1
active: [1] 24.3 µM | [2] 30.1 µM | [3] 28.7 µM | [4] 34.3 µM | [5] 32900 nM | [6] 30.3 µM | [7] 36.5 µM | [8] 34.2 µM | [9] 11.4 µM

CCOC(=O)CC(SP(=S)(OC)OC)C(=O)OCC (stereo not given)
inactive: [1] | [2] | [3] | [4] | [5] | [6] | [7] | [8] | [9] | [10]
